Data taken from the supplement of paper PMC4466140.

target: AgAbp1; test: SPOT peptide array binding signal intensity (averaged, normalized) (arbitrary units (background-subtracted, floor 0; scale differs between SH3 domains)); higher = stronger binding of the SH3 domain to the peptide
Summary of the method: (§1)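 E. coli BL21(DE3) was used to express GST-fused SH3 domains from four yeast species, which were then purified on glutathione Sepharose. These were incubated at 10 μg/ml in TBS-based blocking buffer overnight at 4°C on cellulose membranes carrying synthetic 15-mer peptides, in which cysteines were replaced by serines. Binding signal is the replicate average of normalized, background-subtracted spot intensity, in arbitrary units that differ between domains.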

Binder | SPOT peptide array binding signal intensity
NNFYRPLLRSVLVLL | ≤ 0

target: AgBbc1; test: as above
Summary of the method: as §1

Binder | SPOT peptide array binding signal intensity
NNFYRPLLRSVLVLL | ≤ 0

target: AgBem1-D1; test: as above
Summary of the method: as §1

Binder | SPOT peptide array binding signal intensity
NNFYRPLLRSVLVLL | 8

target: AgBzz1-D1; test: as above
Summary of the method: as §1

Binder | SPOT peptide array binding signal intensity
NNFYRPLLRSVLVLL | 13

target: AgBzz1-D2; test: as above
Summary of the method: as §1

Binder | SPOT peptide array binding signal intensity
NNFYRPLLRSVLVLL | 18

target: AgCyk3; test: as above
Summary of the method: as §1

Binder | SPOT peptide array binding signal intensity
NNFYRPLLRSVLVLL | ≤ 0

target: AgFus1; test: as above
Summary of the method: as §1

Binder | SPOT peptide array binding signal intensity
NNFYRPLLRSVLVLL | 246

target: AgHof1; test: as above
Summary of the method: as §1

Binder | SPOT peptide array binding signal intensity
NNFYRPLLRSVLVLL | ≤ 0

target: AgHse1; test: as above
Summary of the method: as §1

Binder | SPOT peptide array binding signal intensity
NNFYRPLLRSVLVLL | 722

target: AgLsb1; test: as above
Summary of the method: as §1

Binder | SPOT peptide array binding signal intensity
NNFYRPLLRSVLVLL | 0.5

target: AgLsb4; test: as above
Summary of the method: as §1

Binder | SPOT peptide array binding signal intensity
NNFYRPLLRSVLVLL | 10.5

target: AgMyo5; test: as above
Summary of the method: as §1

Binder | SPOT peptide array binding signal intensity
NNFYRPLLRSVLVLL | ≤ 0

target: AgNbp2; test: as above
Summary of the method: as §1

Binder | SPOT peptide array binding signal intensity
NNFYRPLLRSVLVLL | 6.5

target: AgRvs167; test: as above
Summary of the method: as §1

Binder | SPOT peptide array binding signal intensity
NNFYRPLLRSVLVLL | 1

target: AgSho1; test: as above
Summary of the method: as §1

Binder | SPOT peptide array binding signal intensity
NNFYRPLLRSVLVLL | 14.5

target: AgSla1-D1-D2; test: as above
Summary of the method: as §1

Binder | SPOT peptide array binding signal intensity
NNFYRPLLRSVLVLL | 1

target: AgSla1-D3; test: as above
Summary of the method: as §1

Binder | SPOT peptide array binding signal intensity
NNFYRPLLRSVLVLL | 2

target: CaAbp1-D1; test: as above
Summary of the method: as §1

Binder | SPOT peptide array binding signal intensity
NNFYRPLLRSVLVLL | ≤ 0

target: CaAbp1-D2; test: as above
Summary of the method: as §1

Binder | SPOT peptide array binding signal intensity
NNFYRPLLRSVLVLL | ≤ 0

target: CaBbc1; test: as above
Summary of the method: as §1

Binder | SPOT peptide array binding signal intensity
NNFYRPLLRSVLVLL | ≤ 0

target: CaBem1-D1; test: as above
Summary of the method: as §1

Binder | SPOT peptide array binding signal intensity
NNFYRPLLRSVLVLL | ≤ 0

target: CaBzz1-D1; test: as above
Summary of the method: as §1

Binder | SPOT peptide array binding signal intensity
NNFYRPLLRSVLVLL | ≤ 0

target: CaBzz1-D2; test: as above
Summary of the method: as §1

Binder | SPOT peptide array binding signal intensity
NNFYRPLLRSVLVLL | 1

target: CaCyk3; test: as above
Summary of the method: as §1

Binder | SPOT peptide array binding signal intensity
NNFYRPLLRSVLVLL | ≤ 0

target: CaFus1; test: as above
Summary of the method: as §1

Binder | SPOT peptide array binding signal intensity
NNFYRPLLRSVLVLL | 2730

target: CaHof1; test: as above
Summary of the method: as §1

Binder | SPOT peptide array binding signal intensity
NNFYRPLLRSVLVLL | 0.75

target: CaHse1; test: as above
Summary of the method: as §1

Binder | SPOT peptide array binding signal intensity
NNFYRPLLRSVLVLL | 21.8

target: CaLsb1; test: as above
Summary of the method: as §1

Binder | SPOT peptide array binding signal intensity
NNFYRPLLRSVLVLL | ≤ 0

target: CaLsb4; test: as above
Summary of the method: as §1

Binder | SPOT peptide array binding signal intensity
NNFYRPLLRSVLVLL | ≤ 0

target: CaMyo5; test: as above
Summary of the method: as §1

Binder | SPOT peptide array binding signal intensity
NNFYRPLLRSVLVLL | ≤ 0

target: CaNbp2; test: as above
Summary of the method: as §1

Binder | SPOT peptide array binding signal intensity
NNFYRPLLRSVLVLL | 72.5

target: CaRvs167; test: as above
Summary of the method: as §1

Binder | SPOT peptide array binding signal intensity
NNFYRPLLRSVLVLL | 3

target: CaRvs167-3; test: as above
Summary of the method: as §1

Binder | SPOT peptide array binding signal intensity
NNFYRPLLRSVLVLL | 1

target: CaSho1; test: as above
Summary of the method: as §1

Binder | SPOT peptide array binding signal intensity
NNFYRPLLRSVLVLL | 80

target: CaSla1-D1-D2; test: as above
Summary of the method: as §1

Binder | SPOT peptide array binding signal intensity
NNFYRPLLRSVLVLL | ≤ 0

target: CaSla1-D3; test: as above
Summary of the method: as §1

Binder | SPOT peptide array binding signal intensity
NNFYRPLLRSVLVLL | ≤ 0

target: ScAbp1; test: as above
Summary of the method: as §1

Binder | SPOT peptide array binding signal intensity
NNFYRPLLRSVLVLL | ≤ 0

target: ScBbc1; test: as above
Summary of the method: as §1

Binder | SPOT peptide array binding signal intensity
NNFYRPLLRSVLVLL | 0.75

target: ScBem1-D1; test: as above
Summary of the method: as §1

Binder | SPOT peptide array binding signal intensity
NNFYRPLLRSVLVLL | 4

target: ScBzz1-D1; test: as above
Summary of the method: as §1

Binder | SPOT peptide array binding signal intensity
NNFYRPLLRSVLVLL | 19

target: ScBzz1-D2; test: as above
Summary of the method: as §1

Binder | SPOT peptide array binding signal intensity
NNFYRPLLRSVLVLL | 6

target: ScCyk3; test: as above
Summary of the method: as §1

Binder | SPOT peptide array binding signal intensity
NNFYRPLLRSVLVLL | 57.5

target: ScFus1; test: as above
Summary of the method: as §1

Binder | SPOT peptide array binding signal intensity
NNFYRPLLRSVLVLL | 238

target: ScHof1; test: as above
Summary of the method: as §1

Binder | SPOT peptide array binding signal intensity
NNFYRPLLRSVLVLL | 1

target: ScHse1; test: as above
Summary of the method: as §1

Binder | SPOT peptide array binding signal intensity
NNFYRPLLRSVLVLL | 1040

target: ScLsb1; test: as above
Summary of the method: as §1

Binder | SPOT peptide array binding signal intensity
NNFYRPLLRSVLVLL | 0.5

target: ScLsb2; test: as above
Summary of the method: as §1

Binder | SPOT peptide array binding signal intensity
NNFYRPLLRSVLVLL | 1

target: ScLsb3; test: as above
Summary of the method: as §1

Binder | SPOT peptide array binding signal intensity
NNFYRPLLRSVLVLL | 0.5

target: ScLsb4; test: as above
Summary of the method: as §1

Binder | SPOT peptide array binding signal intensity
NNFYRPLLRSVLVLL | ≤ 0

target: ScMyo3; test: as above
Summary of the method: as §1

Binder | SPOT peptide array binding signal intensity
NNFYRPLLRSVLVLL | ≤ 0

target: ScMyo5; test: as above
Summary of the method: as §1

Binder | SPOT peptide array binding signal intensity
NNFYRPLLRSVLVLL | ≤ 0

target: ScNbp2; test: as above
Summary of the method: as §1

Binder | SPOT peptide array binding signal intensity
NNFYRPLLRSVLVLL | 13

target: ScPex13; test: as above
Summary of the method: as §1

Binder | SPOT peptide array binding signal intensity
NNFYRPLLRSVLVLL | 0.25

target: ScRvs167; test: as above
Summary of the method: as §1

Binder | SPOT peptide array binding signal intensity
NNFYRPLLRSVLVLL | 2.33

target: ScSho1; test: as above
Summary of the method: as §1

Binder | SPOT peptide array binding signal intensity
NNFYRPLLRSVLVLL | 350

target: ScSla1-D1-D2; test: as above
Summary of the method: as §1

Binder | SPOT peptide array binding signal intensity
NNFYRPLLRSVLVLL | ≤ 0

target: ScSla1-D3; test: as above
Summary of the method: as §1

Binder | SPOT peptide array binding signal intensity
NNFYRPLLRSVLVLL | 0.5

target: SpAbp1-D1; test: as above
Summary of the method: as §1

Binder | SPOT peptide array binding signal intensity
NNFYRPLLRSVLVLL | ≤ 0

target: SpBbc1; test: as above
Summary of the method: as §1

Binder | SPOT peptide array binding signal intensity
NNFYRPLLRSVLVLL | ≤ 0

target: SpBzz1-D1; test: as above
Summary of the method: as §1

Binder | SPOT peptide array binding signal intensity
NNFYRPLLRSVLVLL | 8

target: SpBzz1-D2; test: as above
Summary of the method: as §1

Binder | SPOT peptide array binding signal intensity
NNFYRPLLRSVLVLL | 0.5

target: SpCyk3; test: as above
Summary of the method: as §1

Binder | SPOT peptide array binding signal intensity
NNFYRPLLRSVLVLL | 6.5

target: SpHof1; test: as above
Summary of the method: as §1

Binder | SPOT peptide array binding signal intensity
NNFYRPLLRSVLVLL | 3

target: SpHof1-2; test: as above
Summary of the method: as §1

Binder | SPOT peptide array binding signal intensity
NNFYRPLLRSVLVLL | 4

target: SpHof1-3; test: as above
Summary of the method: as §1

Binder | SPOT peptide array binding signal intensity
NNFYRPLLRSVLVLL | 366

target: SpHse1; test: as above
Summary of the method: as §1

Binder | SPOT peptide array binding signal intensity
NNFYRPLLRSVLVLL | 1050

target: SpLsb1; test: as above
Summary of the method: as §1

Binder | SPOT peptide array binding signal intensity
NNFYRPLLRSVLVLL | ≤ 0

target: SpLsb4; test: as above
Summary of the method: as §1

Binder | SPOT peptide array binding signal intensity
NNFYRPLLRSVLVLL | ≤ 0

target: SpMyo1; test: as above
Summary of the method: as §1

Binder | SPOT peptide array binding signal intensity
NNFYRPLLRSVLVLL | ≤ 0

target: SpNbp2; test: as above
Summary of the method: as §1

Binder | SPOT peptide array binding signal intensity
NNFYRPLLRSVLVLL | 0.5

target: SpPex13; test: as above
Summary of the method: as §1

Binder | SPOT peptide array binding signal intensity
NNFYRPLLRSVLVLL | 5.5

target: SpRvs167; test: as above
Summary of the method: as §1

Binder | SPOT peptide array binding signal intensity
NNFYRPLLRSVLVLL | 0.667

target: SpSla1-D1-D2; test: as above
Summary of the method: as §1

Binder | SPOT peptide array binding signal intensity
NNFYRPLLRSVLVLL | 4

target: SpSla1-D3; test: as above
Summary of the method: as §1

Binder | SPOT peptide array binding signal intensity
NNFYRPLLRSVLVLL | ≤ 0
